The list is not random: actives were taken first. Their share in the collection is about 4.4%.
TIM10 inh: inhibits growth of TIM10 yeast strain; S. cerevisiae TIM10 strain growth, BacTiter-Glo luminescence, 24 h; inhibition, % at 10 µM; actives 1.4% (n = 330,000);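 active = inhibition of 40% or more at the single tested concentration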;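 note: wild-type TIM10 isogenic control strain grown at permissive 25 °C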
Mot1-301 SUMO: SUMOylation pathway inhibition by Mot1-301 growth rescue | S. cerevisiae Mot1-301 growth rescue, ATP luminescence, 38.5C; percent above DMSO median, 100 means doubled | growth rescue, % at 18.8 µM | actives 1% (n = 320,000) | AID 2716;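 active = every valid replicate shows activation above 250% relative to neutral control wells; inactive = the rest, any valid replicate at or below 250%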;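 note: OY570 slx delta 5 strain wells were the positive control but not used for scaling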
tim10-1 inh: inhibits growth of tim10-1 mutant yeast | actives 2.2% (n = 330,000) | inhibition, % at 20 µM | S. cerevisiae tim10-1 ts strain growth, BacTiter-Glo, 24 h;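 active = inhibition of at least 40%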;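 note: mutant grown at 25 °C; 0% = DMSO wells with yeast and 100% = wells holding no yeast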
PfHsp90 set2: inhibits growth of yeast expressing Plasmodium falciparum Hsp90; inhibition, % at 9.4 µM; S. cerevisiae expressing PfHsp90, BacTiter-Glo ATP, 48 h; yeast lacking PDR1 and PDR3 efflux regulators; actives 0.32% (n = 310,000);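 active = every replicate shows inhibition above about 80%, whatever the replicate mean, limit read from the data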;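 note: 0% = DMSO neutral controls and 100% = 20 µM radicicol positive controls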
tim23-1 inh: growth inhibitors of tim23-1 mutant yeast; inhibition, % at 20 µM; S. cerevisiae tim23-1 growth, BacTiter-Glo luminescence, 24 h; actives 1.3% (n = 330,000); AID 463212;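 active = growth inhibition of the mutant yeast at or above 50%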;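 note: temperature-sensitive mutant grown at 25 °C; plate controls were DMSO-treated mutant yeast for no effect and medium wells lacking yeast for full effect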
Active calls of the source: *.

Results for O=C(Cn1c(=O)cnc2ccccc21)N1CCN(S(=O)(=O)c2cccc([N+](=O)[O-])c2)CC1 ?
TIM10 inh: -2.7; Mot1-301 SUMO: -18.2; tim10-1 inh: -14.8; PfHsp90 set2: 6.9; tim23-1 inh: -12.3

What do the screens show for `COc1cc(C(=O)N[C@H](C(=O)OCC(=O)NC2CCCCCC2)C(C)C)cc(OC)c1OC`?
TIM10 inh: 6.9; Mot1-301 SUMO: 15.9; tim10-1 inh: 5.4; PfHsp90 set2: -0.1; tim23-1 inh: 13.8

Results for CSc1nnc(Cc2cc(=O)[nH]c(=O)[nH]2)n1-c1cccc(C)c1 ?
TIM10 inh: 3.9; Mot1-301 SUMO: 352.5*; tim10-1 inh: 11.1; PfHsp90 set2: 3.1; tim23-1 inh: -1.5

Results for O=C(Nc1ccc(Oc2cccc(C(F)(F)F)c2)nc1)c1ccco1 ?
TIM10 inh: 15.7; Mot1-301 SUMO: 342.1*; tim10-1 inh: -14.2; PfHsp90 set2: 12.0; tim23-1 inh: 4.8

Results for COc1ccc(CCNC(=S)N2CCN(S(=O)(=O)c3cccc(F)c3)CC2)cc1 ?
TIM10 inh: -5.1; Mot1-301 SUMO: 350.6*; tim10-1 inh: -10.7; PfHsp90 set2: 5.4; tim23-1 inh: 0.2

What do the screens show for `c1nc(Nc2ccc(N3CCOCC3)cc2)c2ccsc2n1`?
TIM10 inh: -15.0; Mot1-301 SUMO: 2.9; tim10-1 inh: 8.3; PfHsp90 set2: 6.6; tim23-1 inh: 7.3

What do the screens show for `Oc1ccc(CN2CCN(Cc3ccccc3)CC2)c2cccnc12`?
TIM10 inh: 16.7; Mot1-301 SUMO: 5.7; tim10-1 inh: 21.0; tim23-1 inh: -40.3

Results for CC1=C(C(=O)OCc2ccccc2)C(/C=C/c2ccccc2)NC(=S)N1 (centres undefined) ?
TIM10 inh: 35.0; Mot1-301 SUMO: 178.3; tim10-1 inh: -3.6; PfHsp90 set2: 85.4*; tim23-1 inh: 35.8

How did O=C(Nc1cccc(NC(=O)c2cccs2)c1)c1ccc(F)cc1 do in these assays?
TIM10 inh: 19.9; Mot1-301 SUMO: 93.8; tim10-1 inh: -10.0; PfHsp90 set2: 7.4; tim23-1 inh: 3.7

Results for Cc1ccccc1Oc1cc(-n2ncc(Cl)c(Cl)c2=O)ncn1 ?
Mot1-301 SUMO: -36.0; PfHsp90 set2: 97.2*

Results for O=C(CN1CCN(c2ccc(Cl)cc2)CC1)Nc1cccc(F)c1 ?
TIM10 inh: 21.8; Mot1-301 SUMO: 6.9; tim10-1 inh: 32.2; PfHsp90 set2: -5.9; tim23-1 inh: 38.2

How did Cc1ccc(S(=O)(=O)N2CCC(C(=O)OCC(=O)N(C)CC(=O)Nc3ccc(F)cc3)CC2)cc1C do in these assays?
TIM10 inh: 13.4; Mot1-301 SUMO: -13.6; tim10-1 inh: -3.9; PfHsp90 set2: 3.6; tim23-1 inh: -10.0

How did O=C(N/N=C/c1ccc[nH]1)c1ccccc1OCc1ccccc1Cl do in these assays?
TIM10 inh: 18.2; Mot1-301 SUMO: 13.6; tim10-1 inh: 27.6; PfHsp90 set2: 0.2; tim23-1 inh: 44.7

Results for O=C(O)Cn1cc(/C=C2\SC(=O)N(c3ccccc3)C2=O)c2ccccc21 ?
TIM10 inh: 6.1; Mot1-301 SUMO: 672.4*; tim10-1 inh: 12.2; PfHsp90 set2: 19.1; tim23-1 inh: -47.4

What do the screens show for `CCOC(=O)c1c(C)[nH]c(C)c1C(=O)CSc1nc2ccccc2[nH]1`?
TIM10 inh: 10.2; Mot1-301 SUMO: 452.6*; tim10-1 inh: 9.6; PfHsp90 set2: -8.8; tim23-1 inh: -2.4

Results for CCOC(=O)C1=C(N)Oc2ccc3ccccc3c2C1c1ccc(O)cc1 (centres undefined) ?
TIM10 inh: 6.1; Mot1-301 SUMO: -1.6; tim10-1 inh: -42.5; PfHsp90 set2: 0.1; tim23-1 inh: 34.5

Results for O=C(COC(=O)c1c[nH]c(=O)[nH]c1=O)Nc1ccccc1Br ?
TIM10 inh: 8.8; Mot1-301 SUMO: 807.7*; tim10-1 inh: 9.7; PfHsp90 set2: -3.3; tim23-1 inh: 15.1

Results for O=C(CS(=O)(=O)c1ccc(F)cc1)N1CCN(c2ccccc2)CC1 ?
TIM10 inh: -2.9; Mot1-301 SUMO: 513.9*; tim10-1 inh: -8.9; tim23-1 inh: -2.8

Results for COC(=O)c1cccc(N(C(=O)c2cnccn2)C(C(=O)NCc2ccccc2)c2ccco2)c1 (centres undefined) ?
TIM10 inh: 19.4; Mot1-301 SUMO: 321.8*; tim10-1 inh: 21.4; tim23-1 inh: 21.6

How did O=C(c1ccc(-n2cnnn2)cc1)N(C1CCCCC1)C1CCCCC1 do in these assays?
TIM10 inh: 22.3; Mot1-301 SUMO: -8.7; tim10-1 inh: 17.8; PfHsp90 set2: -6.5; tim23-1 inh: 6.9

Results for O=[N+]([O-])c1cc(Cl)c(O)c2ncccc12 ?
TIM10 inh: -6.7; tim10-1 inh: -16.4; PfHsp90 set2: 98.4*; tim23-1 inh: -13.3

Results for Cc1nn(C)cc1CNC(=O)Nc1cccc(Cl)c1 ?
TIM10 inh: -2.3; Mot1-301 SUMO: 347.6*; tim10-1 inh: 8.1; PfHsp90 set2: -19.3; tim23-1 inh: 11.6

Results for CCN(CC)CCCNC(=S)N1CCC(c2nc3ccccc3[nH]2)CC1 ?
TIM10 inh: -9.7; Mot1-301 SUMO: 725.3; tim10-1 inh: -2.7; PfHsp90 set2: -1.8; tim23-1 inh: 7.6

Results for CCOC(=O)c1cnc(-n2nc(C)cc2C)nc1NCCO ?
TIM10 inh: 10.4; Mot1-301 SUMO: 6.0; tim10-1 inh: 13.3; tim23-1 inh: -12.0

Results for CC1(OC(=O)CCc2ccccc2)C(=O)C=C2C=C(c3ccc(C#N)cc3)N(CCN3CCOCC3)C=C2C1=O (centres undefined) ?
TIM10 inh: 0.8; Mot1-301 SUMO: -19.3; tim10-1 inh: -10.3; tim23-1 inh: -7.0

How did O=C(NCc1cc2ccccc2[nH]1)c1ccccc1F do in these assays?
TIM10 inh: 14.1; Mot1-301 SUMO: -6.7; tim10-1 inh: 9.6; PfHsp90 set2: -8.9; tim23-1 inh: 6.0

What do the screens show for `CCOc1ccc(CN2CCC(n3nccc3NC(=O)c3ccccc3OC)CC2)cc1`?
TIM10 inh: 2.1; Mot1-301 SUMO: 5.5; tim10-1 inh: 1.1; PfHsp90 set2: -6.7; tim23-1 inh: 8.4

How did CCSc1nsc(NC(=O)Nc2ccccc2F)n1 do in these assays?
TIM10 inh: -4.4; Mot1-301 SUMO: -9.1; tim10-1 inh: 19.4; PfHsp90 set2: 3.2; tim23-1 inh: 26.0

Results for O=C(Cc1ccccc1)NCC(=O)OCc1cccc([N+](=O)[O-])c1 ?
TIM10 inh: -1.8; Mot1-301 SUMO: 6.7; tim10-1 inh: 9.7; PfHsp90 set2: -5.6; tim23-1 inh: 14.1

How did COc1ccc(Cl)cc1C(=O)NNC(=O)c1[nH]c(C)c(C(C)=O)c1C do in these assays?
TIM10 inh: 6.9; Mot1-301 SUMO: 12.2; tim10-1 inh: 12.6; PfHsp90 set2: -15.1; tim23-1 inh: 8.2

Results for Cc1ccc(N(CC(=O)Nc2cc(C)cc(C)c2)S(=O)(=O)c2c(C)noc2C)cc1 ?
TIM10 inh: 29.2; Mot1-301 SUMO: 0.1; tim10-1 inh: 36.1; PfHsp90 set2: 5.3; tim23-1 inh: 27.8

How did O=[N+]([O-])c1cc(-c2cccnc2)n[nH]1 do in these assays?
PfHsp90 set2: 16.5

How did Oc1cc(-c2ccc(N3CCCCC3)nc2)cc2cccnc12 do in these assays?
TIM10 inh: -0.1; Mot1-301 SUMO: -17.3; tim10-1 inh: 0.6; PfHsp90 set2: 110.6*; tim23-1 inh: 34.3

What do the screens show for `N=c1n(CCN2CCCCC2)c2ccccc2n1CC(=O)c1ccc(Cl)c(Cl)c1`?
TIM10 inh: -16.8; Mot1-301 SUMO: 14.6; tim10-1 inh: 14.1; tim23-1 inh: -34.6
